Reference: PubChem BioAssay
The source made the active and inactive calls.

Tests used:
[1] = tested on: Plasmodium falciparum Sir2 (PF13_0152, Sir2A); experiment: Plasmodium falciparum Sir2A binding compounds – biochemical, small-molecule microarray, 635 nm fluorescence, primary screen (AID 1098); details: fluorescence 635 nm, higher = more signal;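 further: score merges spot fluorescence intensity with its signal-to-noise ratio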
[2] = probe aDKK1 binding to arrayed compounds – biochemical, biotinylated probe, 635/667 nm fluorescence, primary screen (AID 1099); details: small-molecule microarray, higher = more signal;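 further: score merges 667nm spot fluorescence with signal to noise across triplicate slides; reference of the scale not given here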
[3] = probe aCHRDL2 binding to arrayed compounds – biochemical, biotinylated probe, 635/667 nm fluorescence, primary screen (AID 1100); details: small-molecule microarray, higher = more signal
[4] = change in splice reporter luminescence, either direction, cell-based, HEK293, spliceosome inhibition project, primary screen (AID 1101); details: HEK293 splicing luciferase reporter, 24 h, higher = more signal, called active from +8 up or from −8 down;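 further: HEK293 cells carrying a splicing-competent luciferase reporter gene; test concentration not given here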
[5] = biological target: Fibroblast growth factor 10 (Homo sapiens) (UniProt O15520); experiment: compounds binding fibroblast growth factor 10 – biochemical, small-molecule microarray, 635 nm fluorescence, primary screen (AID 1102); details: FGF10 binding, fluorescence 635 nm, higher = more signal
Sequence of Fibroblast growth factor 10 (Homo sapiens) (O15520 whole entry, looked up): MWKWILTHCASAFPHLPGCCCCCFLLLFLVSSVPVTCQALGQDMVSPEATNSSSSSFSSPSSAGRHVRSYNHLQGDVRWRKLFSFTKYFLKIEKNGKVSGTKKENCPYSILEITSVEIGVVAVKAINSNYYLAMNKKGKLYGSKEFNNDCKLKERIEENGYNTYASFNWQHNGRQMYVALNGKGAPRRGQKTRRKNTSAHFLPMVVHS

[6] = tested on: glycogen synthase kinase-3 (GSK3A per assay name; protocol says GSK3B); experiment: compounds binding glycogen synthase kinase-3 – biochemical, small-molecule microarray, 635 nm fluorescence, GSK3A, primary screen (AID 1103); details: fluorescence 635 nm, higher = more signal; further: the record names both GSK3A and GSK3B
[7] = biological target: Epidermal growth factor receptor (Homo sapiens) (UniProt P00533); experiment: compounds binding epidermal growth factor receptor – biochemical, small-molecule microarray, 635 nm fluorescence, primary screen (AID 1104); details: EGFR binding, higher = more signal;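 further: score merges 667 nm emission intensity with spot signal to noise over triplicate slides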
Sequence of Epidermal growth factor receptor (Homo sapiens) (P00533 whole entry, looked up): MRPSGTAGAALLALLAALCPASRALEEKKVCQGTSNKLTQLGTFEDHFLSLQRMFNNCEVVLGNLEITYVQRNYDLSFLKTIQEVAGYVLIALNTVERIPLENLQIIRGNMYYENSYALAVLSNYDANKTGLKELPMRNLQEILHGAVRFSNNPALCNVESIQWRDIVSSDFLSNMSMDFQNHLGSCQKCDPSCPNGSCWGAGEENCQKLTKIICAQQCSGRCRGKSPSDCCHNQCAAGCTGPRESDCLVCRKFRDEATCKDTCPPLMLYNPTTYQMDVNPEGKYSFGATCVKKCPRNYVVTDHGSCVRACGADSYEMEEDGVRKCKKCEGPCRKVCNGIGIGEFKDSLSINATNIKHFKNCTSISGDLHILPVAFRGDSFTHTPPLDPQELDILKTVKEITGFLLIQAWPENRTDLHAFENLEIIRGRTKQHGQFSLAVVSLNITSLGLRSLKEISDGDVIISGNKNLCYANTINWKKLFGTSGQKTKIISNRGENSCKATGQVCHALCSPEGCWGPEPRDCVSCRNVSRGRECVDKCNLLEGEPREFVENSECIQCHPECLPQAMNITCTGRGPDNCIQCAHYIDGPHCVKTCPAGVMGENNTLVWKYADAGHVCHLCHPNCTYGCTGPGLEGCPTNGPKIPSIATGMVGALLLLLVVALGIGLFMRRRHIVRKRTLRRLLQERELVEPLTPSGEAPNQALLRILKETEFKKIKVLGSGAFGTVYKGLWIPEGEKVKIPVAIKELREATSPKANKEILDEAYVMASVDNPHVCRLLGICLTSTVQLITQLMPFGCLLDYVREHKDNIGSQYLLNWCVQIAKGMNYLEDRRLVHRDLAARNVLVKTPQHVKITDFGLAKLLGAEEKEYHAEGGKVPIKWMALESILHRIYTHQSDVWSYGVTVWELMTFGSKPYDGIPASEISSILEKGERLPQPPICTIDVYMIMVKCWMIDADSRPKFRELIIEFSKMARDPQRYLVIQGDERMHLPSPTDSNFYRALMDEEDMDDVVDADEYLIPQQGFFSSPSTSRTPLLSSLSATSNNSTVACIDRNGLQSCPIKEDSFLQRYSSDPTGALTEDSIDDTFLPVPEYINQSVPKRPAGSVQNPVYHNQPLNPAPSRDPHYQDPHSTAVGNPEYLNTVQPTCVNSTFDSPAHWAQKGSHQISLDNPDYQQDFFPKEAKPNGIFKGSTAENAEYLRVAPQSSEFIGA

[8] = biological target: Follistatin-related protein 3 (Homo sapiens) (UniProt O95633); experiment: compounds binding follistatin-related protein 3 – biochemical, small-molecule microarray, 635 nm fluorescence, primary screen (AID 1105); details: FSTL3 binding, higher = more signal;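 further: score merges emission near 667 nm and signal to noise per printed spot across three slides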
Sequence of Follistatin-related protein 3 (Homo sapiens) (O95633 whole entry, looked up): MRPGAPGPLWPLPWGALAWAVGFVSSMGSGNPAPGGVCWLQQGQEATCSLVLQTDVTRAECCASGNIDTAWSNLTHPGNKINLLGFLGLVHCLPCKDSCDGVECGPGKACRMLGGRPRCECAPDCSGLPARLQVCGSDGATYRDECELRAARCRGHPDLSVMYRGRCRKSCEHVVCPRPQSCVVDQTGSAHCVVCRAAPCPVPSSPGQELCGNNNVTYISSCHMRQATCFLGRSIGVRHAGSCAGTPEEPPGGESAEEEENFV

[9] = biological target: Dickkopf-related protein 1 (Homo sapiens) (UniProt O94907); experiment: small molecules binding DKK1 protein – biochemical, small-molecule microarray, 635 nm fluorescence scan, primary screen (AID 1106); details: higher = more signal;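 further: score merges emission near 667 nm with signal to noise over three replicate slides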
Sequence of Dickkopf-related protein 1 (Homo sapiens) (O94907 whole entry, looked up): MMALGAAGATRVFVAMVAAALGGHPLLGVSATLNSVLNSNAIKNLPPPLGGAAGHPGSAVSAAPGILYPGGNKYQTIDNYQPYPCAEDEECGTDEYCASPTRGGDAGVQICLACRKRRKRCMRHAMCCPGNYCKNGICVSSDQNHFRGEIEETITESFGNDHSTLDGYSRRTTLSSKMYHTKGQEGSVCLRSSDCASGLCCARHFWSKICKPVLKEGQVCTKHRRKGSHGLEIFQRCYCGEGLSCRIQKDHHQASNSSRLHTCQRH

[10] = tested on: Inhibin beta A chain (activin A); experiment: small molecules binding activin A – biochemical, small-molecule microarray, 635 nm fluorescence scan, primary screen (AID 1107); details: INHBA, higher = more signal;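 further: mouse activin A protein probed at 4.33 µg/mL on printed slides; score merges bound-protein fluorescence near 667 nm with spot signal-to-noise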

Compound | composite z-score [1] | composite z-score [2] | composite z-score [3] | z-score [4] | composite z-score [5] | composite z-score [6] | composite z-score [7] | composite z-score [8] | composite z-score [9] | composite z-score [10]
COc1ccc(C(=O)Nc2cccc(CN3C(=O)[C@@]4(O[C@@H](CC(=O)N5Cc6ccccc6C[C@H]5CO)[C@H]([Si](C)(C)c5ccc(OC)cc5)[C@H]4C)c4ccccc43)c2)cc1 | 1.42 | -0.287 | -0.0642 | -1.14 (inactive) | 0.639 | 0.363 | 0.978 | 1.24 | 1.11 | 0.551
O=P(NCC1(CC2(c3ccccc3)CO2)CC1)(c1ccccc1)c1ccccc1 (stereo not given) | 1.57 | 0.29 | 1.02 | -1.45 (inactive) | -0.686 | -1.49 | -1.28 | -1.37 | -0.915 | 0.758
CN1C(=O)C2C=CC(C(O)C3=C[C@H]4C[C@@H](C3)C4(C)C)N(Nc3ccc([N+](=O)[O-])cc3[N+](=O)[O-])C2C1=O (stereo not given in full) | 1.22 | 1.34 | 1.07 | 0.674 (inactive) | 0.721 | 1.28 | 0.21 | 0.988 | -0.446 | 0.844
CCOC(=O)C[C@H]1[C@H](OC(=O)c2ccc(C(=O)c3ccccc3)cc2)[C@@H](NC(=O)c2ccc3ccccc3n2)c2cc(OCCCO)ccc2N1C(=O)c1ccc2ccccc2n1 | 0.143 | 0.492 | 0.661 | -0.679 (inactive) | 0.418 | 0.232 | 0.703 | 0.154 | 0.0952 | 0.41
COCCn1c(C(=O)N(C)C)cc2c1C[C@H]1CN(C(=O)c3ccccc3)[C@@](Cc3ccc(F)cc3)(C(=O)OC)[C@@H]21 | 0.205 | 1.15 | 0.843 | -1.12 (inactive) | 0.61 | 0.397 | -0.0331 | 0.126 | -0.567 | 0.692
C=C(C(=O)CC[C@@H](OC(=O)c1cccnc1)c1ccc(OCCO)cc1)C(C)C | 0.603 | -0.312 | -0.188 | -0.255 (inactive) | 0.922 | 0.154 | -0.255 | 0.802 | 0.906 | 0.223
C=CCNC(=O)[C@H]1[C@@H]2C(=O)O[C@@H](c3ccccc3)[C@@H](c3ccccc3)N2[C@@H](c2ccc(O)cc2)[C@]12C(=O)Nc1ccc(C#Cc3ccc(OC)cc3)cc12 | 1.53 | 0.257 | 0.536 | 0.338 (inactive) | 0.782 | 1.23 | 0.728 | 1.21 | 0.94 | -0.13
OCCCc1cc[n+](Cc2cccc(OC(F)(F)F)c2)cc1 | 1.67 | 0.237 | 0.526 | -0.109 (inactive) | 0.0895 | 0.873 | 0.0648 | 1.03 | 0.346 | 1.14
C[C@H]1C2[C@H](Cc3ccccc3)NC(=O)[C@]23C(=O)N[C@H](Cc2ccccc2)C(=O)N[C@H](Cc2ccccc2)C(=O)NC/C=C/CCC/C=C/C3[C@@H]2O[C@]12C (stereo not given in full) | 1.17 | -0.319 | -0.327 | -0.549 (inactive) | 0.398 | 0.309 | 0.17 | 1.4 | 0.54 | 0.645
C=C(CCCC)/C(=C/C[C@H](OC(C)=O)c1ccc(CO)o1)c1cc(C(=O)OC)ccc1OC | 1.43 | -0.0797 | -0.438 | -0.27 (inactive) | 1.25 | 0.469 | -0.102 | 1.25 | 0.291 | 0.638
COc1ccc(C#Cc2ccc3c(c2)[C@]2(C(=O)N3)[C@H](C(=O)N3CCc4cc(OC)c(OC)cc4C3)[C@H]3C(=O)O[C@H](c4ccccc4)[C@H](c4ccccc4)N3[C@@H]2c2ccc(OCCO)cc2)cc1 | 1.07 | -0.029 | -0.13 | 0.8 (inactive) | 1.29 | 1.27 | 0.504 | 1.08 | 0.671 | 0.0787
COc1ccc([Si](C)(C)[C@@H]2[C@@H](CCO)O[C@]3(C(=O)N(Cc4ccccc4)c4ccc(N(C=O)c5ccccc5)cc43)[C@H]2C)cc1 | 0.622 | -0.185 | -0.025 | -1.1 (inactive) | 0.454 | -0.141 | 0.012 | -0.0895 | 0.169 | 0.328
O=C1OCC=C[C@H]2OC34C=CCN(Cc5ccccc5)C(=O)[C@H]3N(CCCO)C(=O)[C@@H]4[C@@H]12 (stereo not given in full) | 0.995 | 1.16 | 0.907 | -0.589 (inactive) | 0.0676 | 0.301 | -0.692 | 0.37 | -0.896 | 1.22
C=CC[C@@]1(C(N)=O)N=C(c2ccc(OCCCO)cc2)O[C@@H]1c1ccccc1N=[N+]=[N-] | 1.61 | 1.36 | 1.14 | -0.0133 (inactive) | 0.63 | 0.649 | 0.0347 | 0.0562 | 1.16 | 1.38
C[C@]1(C(=O)NCC(F)(F)F)c2ccccc2C(=O)N(Cc2cc(F)cc(C(F)(F)F)c2)[C@H]1c1ccc(CO)cc1 | 1.54 | 1.64 | 0.572 | -0.633 (inactive) | 0.257 | -0.12 | 0.0376 | -0.66 | -0.609 | -0.461
COCCOC(=O)N1C(=O)[C@@]2(c3cc(C#CC4=CCCCC4)ccc31)[C@H](C(=O)N1CCN(c3ncccn3)CC1)[C@H]1C(=O)O[C@H](c3ccccc3)[C@H](c3ccccc3)N1[C@@H]2c1ccc(OCCO)cc1 | -0.424 | 0.282 | 0.298 | -0.902 (inactive) | 1.3 | 1.18 | 0.959 | 1.37 | 0.994 | 1.26
CCOC(=O)C1=CC[C@@H](c2ccccc2)N(S(=O)(=O)c2ccc(C)cc2)[C@H]1c1ccc(C#N)cc1 | 0.802 | 1.17 | 1.18 | -0.29 (inactive) | 0.278 | 1.29 | -0.18 | 0.272 | -0.972 | 0.676

Compound | composite z-score [1] | composite z-score [2] | composite z-score [3] | z-score [4] | composite z-score [5] | composite z-score [6] | composite z-score [7] | composite z-score [8] | composite z-score [9] | composite z-score [10]
[N-]=[N+]=NCc1ccccc1[C@@H]1OC(c2ccc(OCCCO)cc2)=N[C@]1(Cc1ccccc1)C(=O)O | 1.03 | 0.175 | 0.917 | -0.013 (inactive) | 0.661 | 0.294 | -0.321 | -0.086 | -0.617 | 1.2
O=C1C2C=CC(C(O)c3ccc(Br)cc3)N(n3cnnc3)C2C(=O)N1Cc1ccccc1 (stereo not given) | 1.11 | 0.578 | 0.479 | 0.696 (inactive) | 0.946 | 1.07 | 0.406 | 0.819 | 0.0363 | -0.0003
CCCNC(=O)[C@@]1(C)c2ccccc2C(=O)N(Cc2ccc(OC(F)(F)F)cc2)[C@H]1c1ccc(CO)cc1 | 1.57 | 0.0743 | 0.666 | -0.129 (inactive) | 0.0672 | 0.0816 | -1.02 | -0.401 | -0.977 | 0.427
C/C=C/[C@H](CCn1cc([C@H](O)c2ccccc2)nn1)[Si](C)(C)c1ccc(OC)cc1 | 0.0765 | -0.49 | 0.503 | 0.264 (inactive) | -0.607 | -0.855 | -1.52 | -1.72 | -0.338 | -0.343
COCCOC(=O)N1C(=O)[C@@]2(c3cc(C#CC4(O)CCCCCC4)ccc31)[C@H](c1ccc(O)cc1)N1[C@H](c3ccccc3)[C@H](c3ccccc3)OC(=O)[C@H]1[C@@H]2C(=O)N1CCc2cc(OC)c(OC)cc2C1 | 1.23 | -0.226 | 0.687 | -0.597 (inactive) | -0.681 | -0.32 | -0.705 | -1.15 | -0.591 | 0.0107
NC(=O)NCC#Cc1ccc2c(c1)[C@]1(C(=O)N2)[C@H](c2ccccc2OCCO)N2[C@H](c3ccccc3)[C@H](c3ccccc3)OC(=O)[C@H]2[C@@H]1C(=O)N1CCCCCCC1 | 1.68 | 2.88 | 1.73 | -0.308 (inactive) | 0.91 | 1.35 | 1.42 | 1.6 | 1.26 | 1.88
COCCOC(=O)N1C(=O)[C@@]2(c3cc(C#CCC(C(=O)OC)C(=O)OC)ccc31)[C@H](c1ccccc1OCCO)N1[C@H](c3ccccc3)[C@H](c3ccccc3)OC(=O)[C@H]1[C@@H]2C(=O)Nc1nc2ccccc2s1 | 1.46 | 0.514 | 0.641 | -1.04 (inactive) | 1.33 | 1.14 | 0.692 | 1.4 | 0.785 | 1.1
O=C(NCCN1CCOCC1)[C@@H]1c2ccccc2C(=O)N(Cc2cc(F)cc(C(F)(F)F)c2)[C@H]1c1ccc(CO)cc1 | 1.07 | -0.469 | 0.776 | 0.284 (inactive) | 0.07 | -0.202 | -0.651 | -0.217 | -1.14 | -0.333
CC(C)C(O)C1C=CC2C(=O)N(C)C(=O)C2N1N1CCCCC1 (stereo not given) | 1.61 | 0.184 | 0.674 | 1.15 (inactive) | 0.709 | 0.752 | 0.403 | 0.159 | 0.13 | 0.976
O=C1C2C=CC(C(O)CCc3ccccc3)N(Nc3ccccc3)C2C(=O)N1c1ccccc1 (stereo not given) | 0.692 | 1.18 | 1.29 | 0.35 (inactive) | 0.714 | 1.26 | -0.0133 | 0.425 | -0.194 | 0.205
COc1cc(CO)cc(I)c1O[C@H]1C=C(C(=O)NCCO)C[C@@H](N(CCc2cccc(F)c2)C(=O)CCC2CCCC2)[C@@H]1O | 1.1 | 0.0556 | 0.252 | -1.37 (inactive) | 1.54 | 1.01 | -0.261 | 0.716 | 0.897 | 0.733
[N-]=[N+]=NCc1ccccc1C[C@]1(C(=O)NCCN2CCOCC2)N=C(c2ccc(OCCCO)cc2)O[C@H]1c1ccccc1CN=[N+]=[N-] | 1.5 | 0.304 | 0.71 | -1.27 (inactive) | 1.48 | 1.32 | 0.357 | 0.535 | 0.16 | 0.928
O=S(=O)(NCCCO)c1ccc(Br)cc1 | 0.373 | 0.101 | 0.248 | -1.03 (inactive) | 0.568 | 0.309 | 0.598 | 0.175 | -0.0155 | 0.363
O=C1OCC=C[C@H]2OC34C=CCN(c5ccc6ccccc6c5)C(=O)[C@H]3N(CCO)C(=O)[C@@H]4[C@@H]12 (stereo not given in full) | 1.07 | 0.134 | 0.947 | -0.461 (inactive) | -0.455 | -0.657 | -1.49 | -1.33 | -2.42 | 0.589
CC(C)(C)OC(=O)CC[C@@]1(C(=O)N2CCOCC2)N=C(c2ccc(OCCCO)cc2)O[C@@H]1c1ccccc1N=[N+]=[N-] | 1.3 | 0.981 | 1.04 | -1.07 (inactive) | 1.33 | 0.451 | 0.295 | 1.13 | 0.458 | 1.03
CCN(CC)c1ccc(N2CC=CC34O[C@@H]5C=CCCOC(=O)C5[C@H]3C(=O)N(CCCO)[C@@H]4C2=O)cc1 (stereo not given in full) | -1.99 | -0.404 | -0.373 | -0.542 (inactive) | -0.344 | -0.0608 | -0.365 | -0.0243 | -0.174 | 1.5
